S1P3 antagonist = S1P3 receptor antagonists, primary screen, cell-based; Sphingosine 1-phosphate receptor 3 (Homo sapiens), Q99500; hit rate 0.27% among 170,000; AID 485, 2006; CHO S1P3 NFAT-BLA reporter, FRET fluorescence, antagonist mode; inhibition, % at 4.98 µM;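 active means inhibition above the plate cutoff, the mean inhibition of test wells on that plate plus 3 SD, cut at about 28% in these data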;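 further: cells challenged with S1P at its EC80 of 0.8 µM; blue over green emission ratio from cleaved BLA substrate after 4 h stimulation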
Target sequence (Q99500 whole entry, looked up): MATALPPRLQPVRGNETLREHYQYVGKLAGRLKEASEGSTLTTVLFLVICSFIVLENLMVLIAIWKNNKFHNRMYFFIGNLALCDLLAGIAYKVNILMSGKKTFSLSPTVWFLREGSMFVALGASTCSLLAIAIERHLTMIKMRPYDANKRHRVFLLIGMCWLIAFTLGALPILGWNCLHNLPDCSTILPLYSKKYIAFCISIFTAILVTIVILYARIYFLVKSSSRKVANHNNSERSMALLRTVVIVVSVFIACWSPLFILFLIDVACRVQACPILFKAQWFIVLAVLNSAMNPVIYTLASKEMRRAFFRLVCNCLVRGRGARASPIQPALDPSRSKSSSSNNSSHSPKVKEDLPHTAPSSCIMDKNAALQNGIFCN
S1P4 antag = S1P4 receptor antagonists, primary screen, cell-based; Sphingosine 1-phosphate receptor 4 (Homo sapiens), O95977; AID 1510, 2009; hit rate 0.26% among 220,000; inhibition, % at 4.98 µM; S1P4-expressing cells, antagonist mode, reporter read-out; in the data active means inhibition above about 29%
Insulin prom inh = inhibitors of insulin promoter-driven GFP, primary screen, imaging, TRM-6 cells (human fetal islet line), eGFP reporter, cell count. reporter expression induced with tamoxifen. inhibition, % at 2 µM. hit rate 0.9% among 130,000. AID 1273, 2008;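 active means inhibition above the mean plus 3 SD, with well images judged a real hit on visual review, cut at about 60% in these data, passing the limit was not always enough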
S1P4 agonist = S1P4 receptor agonists, primary screen, cell-based; Sphingosine 1-phosphate receptor 4 (Homo sapiens), O95977; S1P4-expressing cell line, agonist reporter assay; activation, % at 4.98 µM; hit rate 0.35% among 220,000; AID 1509, 2009; in the data active means activation above about 11%
Insulin prom up = insulin promoter activators in MIN6 cells, imaging, high-content screening, mouse beta cells | z-score at 5 µM | MIN6 insulin promoter-GFP reporter; hits give high values | hit rate 0.3% among 190,000;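 active means z-score above 3 at 5 µM with at least 500 cells counted in the well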
Hsp70 activator = Hsp70 transcriptional activators, primary screen, cell-based, HeLa, Hsp70 promoter luciferase, luminescence, 10 µM; activation, % at 10 µM; HeLa Hsp70 promoter luciferase reporter; scaled: vehicle 0, proteasome-inhibitor control 100%; hit rate 0.04% among 200,000;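 active means activation above the mean across all tested compounds plus 3 SD, cutoff set per campaign, cut at about 5.5% in these data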
S1P4 antag conf = S1P4 receptor antagonists, human, confirmation, cell-based; S1P4-expressing cell line, antagonist mode, reporter read-out; shares compounds with S1P4 antag; hit rate 71% among 520; inhibition, % at 4.98 µM; AID 1524, 2009; in the data active means inhibition above about 30%
S1P1 antag = S1P1 receptor antagonists, human, counter-screen for S1P4 antagonist project, cell-based; shares compounds with S1P4 antag; cell-based S1P1 antagonist counterscreen, inhibition; inhibition, % at 4.98 µM; hit rate 37% among 520; in the data active means inhibition above about 40%;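 further: receptor stimulated with S1P near its EC80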
Numbers stand for hits; – = inactive; ? = inconclusive; · = not tested or not shown. The list is not random: actives were taken first. Their share in the collection is about 1.5%.

SMILES	S1P3 antagonist	S1P4 antag	Insulin prom inh	S1P4 agonist	Insulin prom up	Hsp70 activator	S1P4 antag conf	S1P1 antag
CCOc1ccc(N(CC(=O)Nc2ccc(OC)cc2)S(=O)(=O)c2c(C)[nH]c(=O)[nH]c2=O)cc1	–	–	–	–	–	–	·	·
Cc1ccc(NC(=O)c2ccco2)c(NC(=O)CN2C(=O)c3ccccc3C2=O)c1	–	–	–	–	–	–	·	·
COc1ccc(C(=O)c2c(C(F)(F)F)oc3c2C(=O)c2ccccc2C3=O)cc1OC	·	33	–	–	?	–	71	57
O=C(Nc1nc(=O)c2ccccc2s1)c1ccccc1	·	36	–	–	–	–	–	–
O=C(/C=C/c1ccc([N+](=O)[O-])cc1)c1cccnc1	–	34	·	–	–	–	79	52
COc1cccc(-n2nc(C#N)c(Cl)cc2=O)c1	–	94	–	–	–	–	104	–
Cc1cc(Br)c2c(c1)/C(=C/C(=O)c1cccs1)C(=O)N2	–	35	·	–	–	–	68	43
COc1ccc(/C=C/C(=O)c2ccccc2O)cc1	–	–	–	–	–	–	·	·
CCN1/C(=C/c2ccc3ccccc3[n+]2CC)C=Cc2ccccc21	·	–	–	–	?	–	·	·
C(=N\n1cnnc1)/c1ccc2c(c1)OCCO2	·	–	–	–	–	–	·	·
Cc1ccccc1OCC(=O)N/N=C/c1ccncc1	–	–	·	–	–	–	·	·
CC(C(=O)Nc1cccnc1)c1ccc([N+](=O)[O-])cc1 (stereo not given)	–	–	·	–	–	–	·	·
Nc1cnn(C2CCCO2)c(=O)n1 (stereo not given)	–	–	–	–	·	–	·	·
Cc1c(/C=C/C(=O)c2ccccc2)cnn1C	·	–	·	–	–	–	·	·
Cc1ccc(NC(=O)C(=O)NCC2CCCO2)cc1 (stereo not given)	–	79	·	–	–	–	–	–
CC1(C)CC2CC(C)(CN2C(=O)c2ccc([N+](=O)[O-])cc2[N+](=O)[O-])C1 (stereo not given)	–	–	·	–	–	–	·	·
CN(NC(=O)Nc1ccc(Cl)cc1)c1c(Cl)c(Cl)nn1C	–	53	–	–	–	–	47	–
COc1ccc(/C=C(\C#N)C(=O)Nc2ccc3[nH]c(=O)[nH]c3c2)cc1	–	–	·	–	–	·	·	·
CCC(CC)C(=O)NCCc1ccc(OC)cc1	·	–	–	–	–	–	·	·
Cc1ccc2[nH]c3c(=O)n(CCCN4CCN(C)CC4)cnc3c2c1	–	–	–	–	·	–	·	·
Cc1cc(C)cc(N(C(=O)Cn2nnc3ccccc32)C(C(=O)NCc2ccco2)c2ccncc2)c1 (stereo not given)	·	–	·	–	–	–	·	·
O=C(/C=C/c1cccc(Cl)c1)c1nc2ccccc2[nH]1	·	56	·	–	–	–	104	–
COc1ccc(C(=O)NCC(=O)N/N=C/c2cn[nH]c2-c2ccccc2)cc1	–	–	–	–	·	–	·	·
CCOC(=O)COc1ccccc1/C=C\[N+](=O)[O-]	–	33	–	–	–	–	114	72
Cc1cc2c(c(=O)o1)C(c1ccc([N+](=O)[O-])o1)C(C#N)=C(N)O2 (stereo not given)	–	–	·	–	–	·	·	·
CN1Cc2c(N3CCOCC3)nc3sc(C(=O)c4ccc(Br)cc4)c(N)c3c2CC1(C)C	–	43	·	–	–	·	57	58
O=[N+]([O-])c1ccc(Sc2cccc[n+]2[O-])c2nonc12	–	91	·	–	?	·	114	–
COc1ccc(/C=C/C(=O)OCC(=O)c2c(N)n(C)c(=O)n(C)c2=O)c(OC)c1	–	–	–	–	·	–	·	·
O=C(Nc1ccccc1)c1nsnc1C(=O)Nc1ccccc1	–	–	·	–	–	–	·	·
